# Records with an inconclusive call do not appear. Values without a mark were called inactive. Calls of active or inactive are those of the source. The call rests on the fitted dose curve; in most records, active means well fitted activation curve with a large enough effect; inconclusive means small, poorly fitted or top-dose-only effect; inactive means no such curve, though single readings can be large or run the other way.
# Experiment: Activators of T cell receptors: Hit Validation; on activation: 0% is about no effect
# Settings: primary human leukocytes, cytokine release by HTRF, 48 h
# Text: Normally activation of naive T cells requires two signals. 1. A signal through the T cell receptor (TCR) which provides antigen specificity to the response. 2. Signals through co-stimulatory molecules, which are necessary for proliferation, survival and cytokine production. In the absence of co-stimulatory signals T cells are not effectively activated, and may even be rendered anergic or unresponsive to subsequent signaling. This lack of costimulation has been shown in multiple model systems to be a major factor in the limited strength and effectiveness of anti-tumor T cell responses. The goal of this project is to identify small molecule compounds that will stimulate T cell activation in the presence of TCR signaling but in the absence of co-stimulatory signals, thereby allowing activation of naive T cells in the absence of co-stimulation. Identification of such compounds would have clear experimental and clinical applications in instances where desirable antigen-specific immune responses are not generated due to a lack of co-stimulation, for example in the generation of anti-tumor responses.
# In collaboration between the National Cancer Institute and NIH Chemical Genomics Center, a high-throughput amenable screen was developed to discover small molecules that co-stimulate and activate human T cell receptors. The screen will be carried out using a novel homogeneous time resolved fluorescence energy transfer (HTRF) assay to measure production of the cytokine IL-2 by activated T cells and will be tested against the NIH Molecular Libraries Small Molecule Repository (MLSMR). This is the same assay tested against the hits identified in the primary screen.
# NIH Chemical Genomics Center [NCGC]
# NIH Molecular Libraries Probe Centers Network [MLPCN]
# Assay Submitter (PI): Richard Hodes, National Cancer Institute, NIH
# Primary human leukocytes are incubated with a-CD3 beads and compounds for 48 hr. The amount of secreted IL-2 is then assayed with a HTRF IL-2 kit. The presence of IL-2 cytokine captures the detection reagents and brings the a-IL-2-K and a-IL-2-d2 into close proximity. Upon excitation with 320nm light, the europium cryptate is capable of transferring energy to acceptor molecules within close proximity, resulting in acceptor molecule emission at 665nm.
# Potency means the concentration at half of the fitted maximal effect.
row,Structure (SMILES),Potency
1,C=C(C)[C@@]12OC3(c4ccccc4)O[C@@H]1C1[C@@H]4O[C@]4(CO)[C@@H](O)[C@]4(O)C(=O)C(C)=C[C@H]4[C@@]1(O3)[C@H](C)[C@H]2OC(=O)/C=C/C=C/c1ccccc1 (stereo not given in full),0.002 µM (active)
2,CN(C)c1ccc(/C=C/c2cc[n+](C)c3ccccc23)cc1,7.91 µM (active)

# Same assay, conditions: primary human leukocytes, cytokine release by HTRF, 48 h; TCR-stimulated with anti-CD3 beads
row,Structure (SMILES),Potency
1,CN(C)c1ccc(/C=C/c2cc[n+](C)c3ccccc23)cc1,6.28 µM (active)

# Same assay, conditions: primary human leukocytes, cytokine release by HTRF, 48 h; at 46.1 µM (top of the series)
row,Structure (SMILES),activation
1,COc1ccc(N/N=C/c2c(O)n(-c3ccc(C)c(C)c3)c(=O)[nH]c2=O)cc1,11.6%
2,CCC(C)n1c(O)c(C=NC(C)c2ccccc2)c(=O)[nH]c1=S (stereo not given),6.34%
3,C#C[C@]1(O)CC[C@H]2[C@@H]3CCC4=CC(=O)CC[C@]4(C)[C@H]3CC[C@@]21C,-6.05%
4,COc1ccc(/C=C/C(=O)c2c(O)n(CCC3=CCCCC3)c(=O)[nH]c2=O)cc1,2.49%

# Same assay, conditions: primary human leukocytes, cytokine release by HTRF, 48 h; at 46.1 µM (top of the series); TCR-stimulated with anti-CD3 beads
row,Structure (SMILES),activation
1,CC(C)[C@]12CC(=O)[C@H](C)[C@H]1C2,-2.87%
2,Nc1cc(Cl)cc(Cl)c1,-3.76%
3,Cc1ccc(OC(F)F)c(N2C(=O)C3C4CCC(O4)C3C2=O)c1 (stereo not given),-0.91%

# Reference: PubChem BioAssay AID624298 (National Center for Advancing Translational Sciences (NCATS), 2012)
